“And” between values parts separate entries of the source, which are not always exact repeats. Identical values can stand only once. The panel holds about 79,000 compounds, 15% with a hit somewhere; the sample as a whole holds those more often. Where a structure was tested more than once in an assay, its records may differ in their call. The source made the active and inactive calls. No stated cut-off is given here; in the data, active means growth inhibition above about 70%; inactive means the rest.
Tests used:
[1] = NCI Yeast Anticancer Drug Screen. Data for the rad52 strain (AID 147);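 further: 0% = growth of vehicle-treated control cultures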; settings: S. cerevisiae rad52 mutant growth inhibition, stronger effect = higher value
Procedure, shortened: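 Here a repair-compromised yeast strain receives each compound; its growth is then quantified and normalised to vehicle-only controls.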

[2] = NCI Yeast Anticancer Drug Screen. Data for the wt1 strain (AID 149);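 further: 0% = growth of vehicle-treated wt1 cultures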; settings: S. cerevisiae wt1 strain (SPY 50644) growth inhibition, stronger effect = higher value
Procedure, shortened: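 Readout: yeast growth inhibition, normalised to vehicle controls, in the wt1 strain exposed to test compounds.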

[3] = NCI Yeast Anticancer Drug Screen. Data for the rad50EPP+ strain (AID 151);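 further: 0% = growth of vehicle-treated control cultures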; settings: S. cerevisiae rad50 mutant strain, stronger effect = higher value
Procedure, shortened: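 Read-out is yeast growth inhibition relative to vehicle; cells used were the rad50EPP+ strain.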

[4] = NCI Yeast Anticancer Drug Screen. Data for the mgt1 strain (AID 153); settings: S. cerevisiae mgt1 mutant growth inhibition, stronger effect = higher value
Procedure, shortened: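 Measured: inhibition of mgt1 yeast growth by compound, normalized to vehicle-treated cultures.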

[5] = NCI Yeast Anticancer Drug Screen. Data for the rad50 strain (AID 155);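 further: 0% = growth of vehicle-only cultures of the same strain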; settings: S. cerevisiae rad50 strain growth inhibition, stronger effect = higher value
Procedure, shortened: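 Compounds were tested on a yeast strain with an engineered DNA damage repair alteration; the reported value is growth inhibition normalised to vehicle treatment.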

[6] = NCI Yeast Anticancer Drug Screen. Data for the mec2-1 strain (AID 157); settings: S. cerevisiae mec2-1 strain, stronger effect = higher value
Procedure, shortened: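 Using mec2-1 yeast: add compound, measure growth, express inhibition versus vehicle-treated cultures.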

[7] = NCI Yeast Anticancer Drug Screen. Data for the rad14 strain (AID 159);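 further: 0% = growth of vehicle-treated control cultures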; settings: S. cerevisiae rad14 strain growth inhibition, stronger effect = higher value
Procedure, shortened: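 Compound-treated yeast with a defined DNA-repair lesion; growth inhibition normalised to vehicle-treated cultures.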

[8] = NCI Yeast Anticancer Drug Screen. Data for the sgs1 mgt1 strain (AID 161);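 further: 0% = growth of cultures given vehicle only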; settings: S. cerevisiae sgs1 mgt1 strain, stronger effect = higher value
Procedure, shortened: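 Growth of a repair-deficient yeast mutant was monitored after compound treatment and expressed as inhibition relative to vehicle-treated cultures.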

[9] = NCI Yeast Anticancer Drug Screen. Data for the CLN2oe strain (AID 163);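 further: 0% = growth of vehicle-only control cultures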; settings: S. cerevisiae CLN2oe strain, stronger effect = higher value
Procedure, shortened: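 Whole-cell yeast growth assay. A strain engineered for altered cell-cycle control received compound, and inhibition relative to vehicle-treated cultures was recorded.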

[10] = NCI Yeast Anticancer Drug Screen. Data for the cln2 rad14 strain (AID 165);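 further: 0% = growth equal to vehicle treated cultures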; settings: S. cerevisiae cln2 rad14 strain, stronger effect = higher value
Procedure, shortened: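 Yeast strain cln2 rad14, bearing defects in cell cycle control and DNA repair, serves as the test system; values reflect growth inhibition compared with vehicle.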

[11] = NCI Yeast Anticancer Drug Screen. Data for the bub3 strain (AID 167); settings: S. cerevisiae bub3 mutant strain, stronger effect = higher value
Procedure, shortened: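 Growth of a checkpoint-deficient yeast mutant is measured after compound exposure. Values represent inhibition relative to vehicle.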

[12] = NCI Yeast Anticancer Drug Screen. Data for the wt2 strain (AID 169);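 further: 0% = growth of vehicle-treated yeast cultures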; settings: S. cerevisiae wt2 strain growth inhibition, stronger effect = higher value
Procedure, shortened: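 Treated yeast vs. vehicle-treated yeast: growth inhibition determined.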

[13] = NCI Yeast Anticancer Drug Screen. Data for the mlh1 strain (AID 171);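 further: 0% = growth of vehicle-treated control cultures of the same strain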; settings: S. cerevisiae mlh1 strain growth inhibition, stronger effect = higher value
Procedure, shortened: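 A yeast strain with a defined genetic lesion serves as the test organism. Cultures receive compound or vehicle, and growth is measured.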

[14] = NCI Yeast Anticancer Drug Screen. Data for the sgs1 strain (AID 173);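 further: 0% = growth of vehicle-only control cultures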; settings: S. cerevisiae sgs1 mutant, stronger effect = higher value
Procedure, shortened: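 A genetically defined yeast mutant is incubated with the test compound, and its growth is compared to that of the same strain given vehicle.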

[15] = NCI Yeast Anticancer Drug Screen. Data for the mlh1 rad18 strain (AID 175); settings: S. cerevisiae mlh1 rad18 strain growth inhibition, stronger effect = higher value
Procedure, shortened: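 Steps: expose repair-defective yeast to compound; measure growth; express inhibition against vehicle-treated controls.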

[16] = NCI Yeast Anticancer Drug Screen. Data for the rad18 strain (AID 177); settings: S. cerevisiae rad18 mutant growth inhibition, stronger effect = higher value
Procedure, shortened: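 Measured value is growth inhibition of a yeast strain bearing a DNA repair alteration, referenced to vehicle-treated cells.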

[17] = at 5.0 µM (retest, dose inferred, filed as 0.5)
[18] = at 50.0 µM (retest, dose inferred, filed as 5.0)

Measured: growth inhibition

S=C1SCN(C2CCCCC2)CN1C1CCCCC1
active: [3]; at 100.0 µM 88% | [5]; [18] 99% | [6]; [18] 100% | [8]; [18] 94% | [8]; at 50.0 µM 72.3% | [10]; [18] 81% | [11]; [18] 94% | [11]; at 50.0 µM 82.8% | [11]; at 100.0 µM 71% | [13]; at 100.0 µM 79% | [14]; at 100.0 µM 71% | [15]; [18] 99%
inactive: [1]; at 1.2 µM -21% | [1]; at 3.7 µM -25% | [1]; at 11.0 µM -14% | [1]; at 33.0 µM -1% | [1]; at 100.0 µM 55% | [2]; at 1.2 µM -21% | [2]; at 3.7 µM -29% | [2]; at 11.0 µM -29% | [2]; at 33.0 µM -21% | [2]; at 100.0 µM 40% | [3]; at 1.2 µM -51% | [3]; at 3.7 µM -36% | [3]; at 11.0 µM -3% | [3]; at 33.0 µM 44% | [4]; at 1.2 µM -72% | [4]; at 3.7 µM -45% | [4]; at 11.0 µM -2% | [4]; at 33.0 µM -23% | [4]; at 100.0 µM 64% | [5]; at 1.2 µM -4% | [5]; at 3.7 µM -8% | [5]; [17] 44% | [5]; at 11.0 µM -1% | [5]; at 33.0 µM 13% | [5]; at 50.0 µM 47.5% | [5]; at 100.0 µM 67% | [6]; at 1.2 µM -65% | [6]; at 3.7 µM -78% | [6]; [17] 56% | [6]; at 11.0 µM -64% | [6]; at 33.0 µM -28% | [6]; at 50.0 µM 63.5% | [6]; at 100.0 µM 58% | [7]; at 1.2 µM -31% | [7]; at 3.7 µM -25% | [7]; at 11.0 µM -24% | [7]; at 33.0 µM 2% | [7]; at 100.0 µM 45% | [8]; [17] 0% | [9]; at 1.2 µM -21% | [9]; at 3.7 µM -19% | [9]; at 11.0 µM -16% | [9]; at 33.0 µM -1% | [9]; at 100.0 µM 19% | [10]; [17] 10% | [10]; at 50.0 µM 31.1% | [11]; at 1.2 µM -18% | [11]; at 3.7 µM -10% | [11]; [17] 20% | [11]; at 11.0 µM -23% | [11]; at 33.0 µM 22% | [12]; at 1.2 µM -37% | [12]; at 3.7 µM -35% | [12]; at 11.0 µM -39% | [12]; at 33.0 µM -22% | [12]; at 100.0 µM 39% | [13]; at 1.2 µM -44% | [13]; at 3.7 µM -43% | [13]; at 11.0 µM -31% | [13]; at 33.0 µM -5% | [14]; at 1.2 µM -36% | [14]; at 3.7 µM -22% | [14]; at 11.0 µM -17% | [14]; at 33.0 µM 24% | [15]; [17] 34% | [15]; at 50.0 µM 49.1% | [16]; at 1.2 µM -57% | [16]; at 3.7 µM -38% | [16]; at 11.0 µM -39% | [16]; at 33.0 µM -3% | [16]; at 100.0 µM 64%

O=C(O)c1ccc(N2C(=O)C=CC2=O)cc1
30% (inactive) and 72.7% (active): [5]; at 50.0 µM
inactive: [1]; at 1.2 µM 1% | [1]; at 3.7 µM 7% | [1]; at 11.0 µM 8% | [1]; at 33.0 µM 27% | [2]; at 1.2 µM -3% | [2]; at 3.7 µM -2% | [2]; at 11.0 µM 1% | [2]; at 33.0 µM 10% | [2]; at 100.0 µM 53% | [3]; at 1.2 µM 2% | [3]; at 3.7 µM 5% | [3]; at 11.0 µM 8% | [3]; at 33.0 µM 22% | [3]; at 100.0 µM 40% | [4]; at 1.2 µM 1% | [4]; at 3.7 µM 1% | [4]; at 11.0 µM 3% | [4]; at 33.0 µM 18% | [4]; at 100.0 µM 62% | [5]; at 1.2 µM 3% | [5]; at 3.7 µM 11% | [5]; [17] -8% and 7% | [5]; at 11.0 µM 14% | [5]; at 33.0 µM 33% | [5]; [18] 44% and 25% | [6]; at 1.2 µM -7% | [6]; at 3.7 µM -4% | [6]; [17] 5% and 7% | [6]; at 11.0 µM 0% | [6]; at 33.0 µM 21% | [6]; [18] 15% and 24% | [6]; at 50.0 µM 17.6% and 32.5% | [6]; at 100.0 µM 56% | [7]; at 1.2 µM -3% | [7]; at 3.7 µM -6% | [7]; at 11.0 µM 3% | [7]; at 33.0 µM 12% | [7]; at 100.0 µM 38% | [8]; [17] 9% and 8% | [8]; [18] 56% and 22% | [8]; at 50.0 µM 11.9% and 59.4% | [9]; at 1.2 µM 1% | [9]; at 3.7 µM 4% | [9]; at 11.0 µM 6% | [9]; at 33.0 µM 18% | [9]; at 100.0 µM 39% | [10]; [17] -35% and 5% | [10]; [18] -2% and 6% | [10]; at 50.0 µM 43.3% and 26.8% | [11]; at 1.2 µM -7% | [11]; at 3.7 µM -23% | [11]; [17] -13% and -1% | [11]; at 11.0 µM -3% | [11]; at 33.0 µM 4% | [11]; [18] 10% and -10% | [11]; at 50.0 µM -2.9% and -0.2% | [11]; at 100.0 µM 39%
active: [1]; at 100.0 µM 74% | [5]; at 100.0 µM 80%

From PubChem BioAssay (NCI)
